Screening results: PubChem, several laboratories
MBD2 inh – inhibitors of MBD2 binding to methylated DNA, primary screen, biochemical, TR-FRET, DNA-binding domain, human | MBD2 binding to methylated oligonucleotide | inhibition, % at 4.4 µM | 370,000 compounds, 0.31% hits | AID 686964, 2013; in the data active means inhibition above about 13%
Target sequence (Q9UBB5 whole entry, looked up, the tested form may be a part): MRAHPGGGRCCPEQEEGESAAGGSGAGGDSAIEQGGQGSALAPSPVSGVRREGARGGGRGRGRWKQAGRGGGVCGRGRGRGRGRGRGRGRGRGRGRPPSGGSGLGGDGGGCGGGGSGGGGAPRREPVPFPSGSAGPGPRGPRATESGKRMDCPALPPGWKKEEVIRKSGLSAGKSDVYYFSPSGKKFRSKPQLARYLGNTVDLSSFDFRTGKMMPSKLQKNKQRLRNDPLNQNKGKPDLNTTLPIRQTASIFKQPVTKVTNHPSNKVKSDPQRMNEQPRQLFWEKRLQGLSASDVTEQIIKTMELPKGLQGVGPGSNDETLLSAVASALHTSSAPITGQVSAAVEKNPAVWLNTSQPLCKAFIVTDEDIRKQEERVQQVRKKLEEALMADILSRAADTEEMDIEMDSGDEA
rCAG RNA binder – binders of r(CAG) RNA repeats, primary screen, biochemical, fluorescence; r(CAG) RNA repeat, TO-PRO-1 dye displacement fluorescence; inhibition, % at 3 µM; 370,000 compounds, 1.3% hits; AID 651821, 2012;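 active means inhibition above the plate cutoff, the mean of all test compounds on that plate plus 3 SD, cut at about 35% in these data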;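 further: higher means more dye released from RNA so lower well fluorescence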
LEDGF integ inh – blockers of LEDGF/p75-dependent integrase strand transfer – biochemical, TR-FRET, high throughput, primary screen | TR-FRET IN-LEDGF/p75 DNA integration, Eu/Cy5 | inhibition, % at 3.7 µM | 370,000 compounds, 0.64% hits;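 active means inhibition above the screen-wide mean plus 3 SD, cut at about 13% in these data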;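 further: signal is the Cy5 over europium emission ratio at 671 and 618 nm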
PG9 Ab binder – binders of HIV-1 gp120 antibody PG9, primary screen, biochemical, TR-FRET. inhibition, % at 6.7 µM. TR-FRET gp120-PG9 antibody binding. 360,000 compounds, 0.43% hits. HIV-1 gp120 / PG9 antibody interaction; in the data active means inhibition above about 8.5%
UHRF1 binding – UHRF1 methylated DNA binding inhibitors, primary screen, counter-screen for MBD2 inhibitor project, biochemical, TR-FRET, human UHRF1, single concentration | E3 ubiquitin-protein ligase UHRF1 (Homo sapiens), Q96T88 | UHRF1 binding to methylated oligo | inhibition, % at 4.4 µM | AID 687016, 2013 | 370,000 compounds, 0.75% hits; in the data active means inhibition above about 21%;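 further: UHRF1 SRA domain binding a hemimethylated CpG hairpin DNA probe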
DNMT1 block – human DNMT1 methyltransferase inhibitors, primary screen, biochemical, molecular beacon, fluorescence, HinP1I cleavage, uHTS; inhibition (reported as % activation of signal), % at 10 µM; 360,000 compounds, 0.83% hits; in the data active means inhibition above about 50%
rCAG bind conf – small molecules binding CAG repeat RNA – biochemical, fluorescence, confirmation; inhibition, % at 3 µM; 4,300 compounds, 70% hits; r(CAG) RNA repeat, TO-PRO-1 dye displacement fluorescence; shares compounds with rCAG RNA binder; AID 652065, 2013;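 active means inhibition above a per-plate cutoff, the mean inhibition of sample wells plus 3 SD, cut at about 35% in these data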;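 further: loss of TO-PRO-1 fluorescence as compound displaces dye from 1x1 AA loop RNA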
dCAG dye counter – displacement of TO-PRO-1 from CAG DNA duplex, counter-screen for rCAG RNA repeat binder project, biochemical, fluorescence, TO-PRO-1 dye, d(CAG) DNA oligo. shares compounds with rCAG RNA binder. 4,300 compounds, 94% hits. d(CAG) DNA oligo TO-PRO-1 dye displacement. inhibition, % at 3 µM;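 active means inhibition above its plate's cutoff, the mean test-well inhibition plus 3 SD, cut at about 4.8% in these data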;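 further: hits displace the dye from DNA and so lower well fluorescence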
Each line names hits and unclear results; the compound was inactive in the other large screens (follow-up assays come after a bar, where shown). Compounds with a hit are over-represented: about 3.5% of the library has one in this group of screens.

c1ccc(COc2cccc(-c3cc4nc(NCCCn5ccnc5)ccn4n3)c2)cc1	none
S=c1[nH]nc(-c2ccco2)n1/N=C/c1ccc(Cl)c(Cl)c1	rCAG RNA binder 41 | rCAG bind conf 40 | dCAG dye counter 10
COc1cc(/C=C2\C(=N)N3N=C(S(C)(=O)=O)SC3=NC2=O)ccc1OC(=O)c1cccs1	rCAG RNA binder 52 | rCAG bind conf 86 | dCAG dye counter 63
FC(F)(F)c1ccccc1/C=N/n1c(COc2ccccc2)n[nH]c1=S	rCAG RNA binder 44 | rCAG bind conf inactive | dCAG dye counter 5.5
CC1(C)CC(=O)C=C(NC2CCCCC2)C1	none
O=C(O)CSC(C(=O)Nc1ccc(C(F)(F)F)cc1)c1ccccc1 (stereo unspecified)	none
COc1ccc2c(C)cc(SCC(=O)Nc3cccnc3Cl)nc2c1	none
On1onc2c3cc(-c4ccccc4)nc3ccc21	rCAG RNA binder 41.0 | rCAG bind conf inactive | dCAG dye counter 5.0
O=C(O)c1ccc(Cl)c(S(=O)(=O)N(Cc2ccccc2)c2ccc(F)cc2)c1	rCAG RNA binder 54 | rCAG bind conf 48 | dCAG dye counter 13
CCCc1cc(=O)[nH]c(SCC(=O)Nc2nc3ccc(OCC)cc3s2)n1	rCAG RNA binder 49 | rCAG bind conf 40 | dCAG dye counter 12
O=C(Cn1cnc([N+](=O)[O-])n1)c1ccccc1	none
CNC(=O)c1ccc(-c2ccc(F)cc2)s1	none
CCOC(=O)c1c(NC(=O)c2ccccc2C(=O)O)sc2c1CCCC2	rCAG RNA binder 55.2 | rCAG bind conf 46.3 | dCAG dye counter 16.2
CC(C)/C=C1\CCc2c([nH]c3ccccc23)C1=O	none
Cc1noc(NS(=O)(=O)c2ccc(N/C=C/C(=O)c3ccc(F)cc3)cc2)c1C	none
Cc1ccc(NS(=O)(=O)c2cc(NC(=O)c3cc(=O)[nH]c(=O)[nH]3)ccc2Cl)c(C)c1	rCAG RNA binder 54 | rCAG bind conf 61 | dCAG dye counter 20
CCOC(=O)C(=O)NCc1ccc(/C=C2/N=C(C)C(C(=O)OCC)=C2O)o1	none
Cc1cc2oc(C(=O)Nc3ccc(S(=O)(=O)Nc4nccs4)cc3)cc(=O)c2cc1Cl	rCAG RNA binder 77.5 | rCAG bind conf 86.6 | dCAG dye counter 47.6
CC(C)C(=O)Nc1nnc(NC(=S)Nc2ccccc2)s1	none
CC1(C)Cc2c(c(-c3ccco3)nc3sc4c(NCCO)ncnc4c23)CO1	none
CCc1ccc(N=C2NC(=O)/C(=C/c3cc(OC)c(O)c(OC)c3)S2)cc1	rCAG RNA binder 41.6 | rCAG bind conf 39.8 | dCAG dye counter 16.0
CCOC(=O)C1=C(C)N=c2s/c(=C\c3ccc(OCC(=O)O)cc3)c(=O)n2C1c1ccc(Cl)cc1 (stereo unspecified)	rCAG RNA binder 55 | rCAG bind conf 73 | dCAG dye counter 36
CCc1nc(SCC(=O)O)c(C#N)c2c1CCCC2	none
CCc1nc(SCC(=O)NCCc2ccccc2)c2oc3ccccc3c2n1	none
COC(=O)CSC1=C(C#N)C(c2ccc3c(c2)OCO3)C2=C(CCCC2=O)N1 (stereo unspecified)	none (no result: MBD2 inh, rCAG RNA binder, LEDGF integ inh, PG9 Ab binder, UHRF1 binding)
CCCCc1cc(=O)oc2c(CN(C)C)c(O)ccc12	none
Cc1ccc2c(c1)c1ccc3c(c1n2C)C(=O)C=CC3=O	rCAG RNA binder 51 | rCAG bind conf inactive | dCAG dye counter 9.6
CCc1nc2ccc(C(=O)N3CCN(C)CC3)cn2c1N(C)CCC(C)C	none
CN(CC(=O)Nc1ccc(Cl)c(C(F)(F)F)c1)C(=O)C1CC(=O)N(CCc2ccccc2)C1 (stereo unspecified)	none
CC(NC(=O)CN1c2cccc3cccc(c23)S1(=O)=O)c1ccc(S(N)(=O)=O)cc1 (stereo unspecified)	rCAG RNA binder 40.4 | rCAG bind conf inactive | dCAG dye counter 10.3
Cc1ccc(-n2c(SCC(=O)NCC3CCCO3)nc3ccccc3c2=O)cc1C (stereo unspecified)	none
CCCCOc1ccc(C(=O)NC2CCCCN(Cc3ccc(Cl)cc3)C2=O)cc1 (stereo unspecified)	none (no result: PG9 Ab binder, DNMT1 block)
CCOC(=O)c1c(NC(=O)C(C)Sc2nnc(C)c(=O)[nH]2)sc2c1CCCC2 (stereo unspecified)	rCAG RNA binder 69.1 | rCAG bind conf 66.1 | dCAG dye counter 30.0
N#C/C(=C\c1ccncc1)c1nc2ccccc2[nH]1	none
N#Cc1c(Cl)nsc1NN	rCAG RNA binder 92.2 | rCAG bind conf inactive | dCAG dye counter 4.8
O=C(O)c1ccc(-n2c(O)c(C=C3N=c4ccccc4=N3)sc2=S)cc1	rCAG RNA binder 80 | rCAG bind conf 62 | dCAG dye counter 24
COc1ccc(C=Nn2c(-c3ccc(F)cc3)n[nH]c2=S)cc1OCc1ccccc1	rCAG RNA binder 35 (no result: PG9 Ab binder, DNMT1 block) | rCAG bind conf 39 | dCAG dye counter 12
COc1ccc(NC(=O)C2(C)CCCN(C(C)C)C2)cc1F (stereo unspecified)	none
O=C1c2ccccc2C(c2nnnn2Cc2ccccc2)N1C1CC1 (stereo unspecified)	none (no result: DNMT1 block)
CCOC(=O)c1c(NC(=O)CSc2nnc(C)c(=O)[nH]2)sc2c1CCCC2	rCAG RNA binder 69.5 | rCAG bind conf 65.6 | dCAG dye counter 20.5
O=C1c2ccccc2C(O)(c2ccccc2)N1c1ccc([N+](=O)[O-])cc1Cl (stereo unspecified)	rCAG RNA binder 40 | rCAG bind conf 40 | dCAG dye counter 10
CC(C)=C1C(=O)NN(c2ccc(C)c(Cl)c2)C1=O	rCAG RNA binder 94 | rCAG bind conf inactive | dCAG dye counter 8.1
COc1ccc(-c2nnc(SCC(=O)Nc3ccc(S(=O)(=O)Nc4cc(C)nc(C)n4)cc3)n2-c2ccc(OC)cc2)cc1	rCAG RNA binder 49 (no result: PG9 Ab binder, DNMT1 block) | rCAG bind conf 44 | dCAG dye counter 15
